Screening data: PubChem, National Center for Advancing Translational Sciences (NCATS)
ATXN viability: Viability Counterscreen for Primary qHTS for Inhibitors of ATXN expression. S2 cells (HEK-293 line with an ATXN2-luciferase reporter) viability, CellTiter-Fluor protease fluorescence, 24 h. Potency, µM (titrated, usually from 56.7 µM), hits mostly cytotoxic. actives 0.49% (n = 400,000). AID 651635, 2014; further: nearly all actives have a fitted effect of over 40% in size
HepG2 viability: qHTS for Inhibitors of TGF-b: Cytotox Counterscreen; HepG2 CAGA-GFP viability, ATP luminescence, 18 h; Potency, µM (highest dose often 46.1 µM), actives largely listed as cytotoxic; actives 0.76% (n = 410,000); AID 588856, 2011
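CellTiter-Glo luminescence gave cytotoxicity after 18 hours at 37 degrees C. The cells were HepG2 CAGA-GFP in 1% FBS DMEM, stimulated with 500 pg/mL TGF-beta after compound addition. %Activity was normalised to no-cell wells (complete cell-killing) and DMSO (no toxicity), and curves were fitted and classified.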
Gal4-VP16 FLuc: VP16 counterscreen qHTS for inhibitors of ROR gamma transcriptional activity | Drosophila S2 Gal4-VP16 UAS-luciferase, luminescence, 20 h | Potency, µM (titrated, usually from 53.6 µM), hits mostly inhibitors | actives 3.5% (n = 310,000);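 further: Gal4-VP16 expression switched on by copper sulfate through the metallothionein promoter; nearly all actives have a fitted effect of over 50% in size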
TGFb inhibitor: qHTS for Inhibitors of TGF-b; HepG2 CAGA-GFP TGF-b/SMAD3 reporter, GFP fluorescence, 18 h; TGF-beta stimulated, 500 pg/mL final; Potency, µM (doses to about 46.1 µM), usual class: inhibitors; actives 1.2% (n = 410,000); further: nearly all actives have a fitted effect of over 65% in size
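Cell-based qHTS in HEPG2 carrying a CAGA-GFP Smad reporter; compounds added before 500 pg/mL final TGF-beta, 18 h incubation at 37 degrees C, GFP fluorescence quantified per cell by imaging cytometry.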
ATXN2 expr inh: Primary qHTS for Inhibitors of ATXN expression. HEK-293 ATXN2-luciferase reporter, luminescence, 24 h. Potency, µM (highest dose often 57 µM), usual class: inhibitors. actives 0.72% (n = 360,000). AID 1745845, 2022; further: nearly all actives have a fitted effect of over 55% in size
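qHTS (up to 57 uM final) was run with 24 h compound exposure of reporter cells at 37 °C. Each well was multiplexed: SteadyGlo luminescence measured ATXN2-luciferase expression after a fluorogenic Gly-Phe-AFC viability readout (25 uM final).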
RORgamma inh: qHTS for inhibitors of ROR gamma transcriptional activity; actives 5.4% (n = 310,000); Drosophila S2 Gal4-RORgamma UAS-luciferase reporter, 20 h; Nuclear receptor ROR-gamma (Mus musculus), P51450; Potency, µM (titrated, usually from 53.6 µM), usual class: inhibitors; further: nearly all actives have a fitted effect of over 60% in size
Target sequence (P51450 whole entry, looked up, the tested form may be a part): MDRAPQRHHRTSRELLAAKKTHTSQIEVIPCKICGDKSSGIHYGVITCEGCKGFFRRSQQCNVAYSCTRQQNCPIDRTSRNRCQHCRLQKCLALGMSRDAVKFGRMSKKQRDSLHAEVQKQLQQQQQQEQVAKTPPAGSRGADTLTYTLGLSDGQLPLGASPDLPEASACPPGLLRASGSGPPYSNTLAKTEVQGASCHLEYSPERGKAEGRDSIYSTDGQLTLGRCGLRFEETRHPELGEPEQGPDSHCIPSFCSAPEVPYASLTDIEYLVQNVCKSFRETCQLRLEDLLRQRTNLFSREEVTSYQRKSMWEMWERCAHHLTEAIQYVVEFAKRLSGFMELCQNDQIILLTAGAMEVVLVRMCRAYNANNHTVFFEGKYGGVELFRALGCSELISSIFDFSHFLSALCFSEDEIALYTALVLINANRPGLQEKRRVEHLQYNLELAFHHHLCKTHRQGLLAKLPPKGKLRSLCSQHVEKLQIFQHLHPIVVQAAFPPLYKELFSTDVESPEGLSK
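In this cell-based reporter format, copper sulfate (700 uM final) drives Gal4–ROR gamma fusion expression from a metallothionein promoter in Drosophila Schneider cells; compounds preincubated 1 hr, reporter read after 20 hr at ambient temperature.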
Of the large screens only hits and unclear results are named; the others gave an inactive call. Compounds with a hit are over-represented: about 6.3% of the library has one in this group of screens. The call rests on the fitted dose curve; in most records, active means well fitted curve in the direction sought with a large enough effect; inconclusive means small, poorly fitted or top-dose-only effect, or another doubt; inactive means no such curve, though single readings can be large; an effect the other way counts as inactive or inconclusive.

O=C(NCC1CCCN1S(=O)(=O)c1cccs1)C(=O)Nc1ccccc1F (stereo not drawn)	none (no result: Gal4-VP16 FLuc, ATXN2 expr inh, RORgamma inh)
Cc1n[nH]c(C)c1CCCCOc1ccccc1	Gal4-VP16 FLuc inconclusive, RORgamma inh 16µM
C/C(=N\NC(=O)c1cc2ccccc2cc1O)c1ccccn1	Gal4-VP16 FLuc 0.126µM, ATXN2 expr inh inconclusive, RORgamma inh 0.199µM
O=C(c1ccc(F)cc1)N1CCN(CCc2ccncc2)CC1	none (no result: ATXN viability, Gal4-VP16 FLuc, ATXN2 expr inh, RORgamma inh)
CS(=O)(=O)Nc1ccc(F)cc1	none (no result: HepG2 viability, Gal4-VP16 FLuc, TGFb inhibitor, RORgamma inh)
CC(=C/c1ccccc1)/C=N/NC(=O)c1nnn(-c2nonc2N)c1CN1CCC(C)CC1	ATXN viability inconclusive, RORgamma inh inconclusive
COc1ccc(S(=O)(=O)c2c(Nc3ccc(F)cc3)sc(C(=O)c3ccc4c(c3)OCO4)c2N)cc1	none (no result: Gal4-VP16 FLuc, RORgamma inh)
COc1cc(NC(=O)c2cccc3c(-c4cnn(C)c4)coc23)cc(OC)c1OC	ATXN viability inconclusive, ATXN2 expr inh 17.8µM (no result: Gal4-VP16 FLuc, RORgamma inh)
c1ccc(Nc2nc(-c3cccnc3)nc3ccccc23)cc1	none (no result: ATXN viability, HepG2 viability, TGFb inhibitor, ATXN2 expr inh)
CC(=O)c1cccc(NS(=O)(=O)c2ccc(N/C=C/C(=O)c3ccc(F)cc3)cc2)c1	Gal4-VP16 FLuc 4.5µM, TGFb inhibitor inconclusive, RORgamma inh inconclusive
Cc1ccc(C)c(NC(=O)c2cc(-c3ccccc3)nn2-c2ccccc2)c1	Gal4-VP16 FLuc 22µM
CC(=O)C1=C(O)C=C2Oc3c(C(C)=O)c(O)c(C)c(O)c3C2(C)C1=O (stereo not drawn)	none (no result: ATXN viability, HepG2 viability, TGFb inhibitor)
COc1cccc(NC(=O)CN(C)C(=O)c2cccc(S(=O)(=O)Nc3ccccc3OC)c2)c1	none (no result: Gal4-VP16 FLuc, RORgamma inh)
OC1CCCN(Cc2ccc3ccc4cccc5ccc2c3c45)C1 (stereo not drawn)	ATXN viability inconclusive, TGFb inhibitor 20µM, ATXN2 expr inh inconclusive
C[C@@H](C(=O)O)c1ccc(-c2ccccc2)c(F)c1	none (no result: ATXN viability, HepG2 viability, TGFb inhibitor, ATXN2 expr inh)
CCN(c1ccccc1)S(=O)(=O)c1ccc(-c2cc(C)no2)s1	TGFb inhibitor inconclusive (no result: ATXN viability, Gal4-VP16 FLuc, ATXN2 expr inh, RORgamma inh)
Cc1ccc(Sc2nnc(Cc3ccccc3)c3ccccc23)cc1	HepG2 viability 18µM, Gal4-VP16 FLuc inconclusive, TGFb inhibitor 14µM, ATXN2 expr inh inconclusive, RORgamma inh 13µM
c1nnc(NC2=NCCC2)s1	none
COc1ccccc1-c1ccnc(-n2ncc(C(=O)NC(C)(C)CO)c2C2CC2)n1	none (no result: HepG2 viability, Gal4-VP16 FLuc, TGFb inhibitor, ATXN2 expr inh, RORgamma inh)
CC(C)(C)OC(=O)NCCc1onc(-c2cccc([N+](=O)[O-])c2)c1C(=O)O	none (no result: Gal4-VP16 FLuc, RORgamma inh)
OC1CCN(Cc2ccc3c(c2)CN(C/C=C/c2ccco2)CCO3)CC1	none (no result: HepG2 viability, Gal4-VP16 FLuc, TGFb inhibitor, ATXN2 expr inh, RORgamma inh)
COc1cc(OC)cc(C(=O)NCC(=O)OCC(=O)Nc2ncc(Cl)cc2Cl)c1	ATXN viability inconclusive
Cc1cc(=O)n2[nH]c(-c3ccc(C(C)(C)C)cc3)cc2n1	Gal4-VP16 FLuc 22µM, RORgamma inh inconclusive
COc1ccc2sc(-c3ccc(N(C)C)cc3)c(C#CCCO)c2c1	none (no result: Gal4-VP16 FLuc, RORgamma inh)
COc1ccccc1OCc1ccc(C(=O)N2N=C(C(F)F)CC2(O)C(F)F)o1 (stereo not drawn)	none
CCn1nccc1NC(=O)c1csc([C@@H]2O[C@H](CO)[C@H](O)[C@H](O)[C@H]2O)n1	none (no result: Gal4-VP16 FLuc, RORgamma inh)
Cc1cc(C)c(NC(=S)NCC2CCN(C(C)c3ccccc3)C2)c(C)c1 (stereo not drawn)	Gal4-VP16 FLuc inconclusive, RORgamma inh 7.9µM
S=C1NCCc2ccc(Cl)cc2C1c1ccccc1 (stereo not drawn)	Gal4-VP16 FLuc 2.5µM, RORgamma inh 1.3µM
Cc1nn(C)c(C(=O)NN)c1Cl	RORgamma inh 11µM
Cc1ccccc1NC(=O)c1ccc([N+](=O)[O-])o1	TGFb inhibitor 15.8µM
NC(=Nc1nc(-c2ccccn2)cc2ccccc12)c1ccccn1	ATXN viability inconclusive, ATXN2 expr inh 0.316µM (no result: Gal4-VP16 FLuc, RORgamma inh)
